Read-out in assay [1]: UDP glucuronosyltransferase (UGT1A1), UGT1A1 (gene 54658)
As to the kind of experiment: LTEA_HepaRG_UGT1A1: Life Technologies and Expression Analysis (LTEA) Assay for UDP glucuronosyltransferase (UGT1A1) using HepaRG (AID 2283538; active = hit-call score of the fitted dose curve at least 0.9, where 1 is the maximum; inactive = score below 0.9). The note with it: mRNA level, 48 h; actives raise or lower the signal. An outline of the steps:
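Human liver HepaRG cultures receive test chemical for 48 h, up to 100 uM in 0.5% DMSO, with phenobarbital induction controls. UGT1A1 mRNA is measured by qRT-PCR and normalized to ACTB, GAPDH and POLR2A.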

Read-out in assay [2]: UDP glucuronosyltransferase (UGT1A6), UGT1A6 (gene 54578)
As to the kind of experiment: LTEA_HepaRG_UGT1A6: Life Technologies and Expression Analysis (LTEA) Assay for UDP glucuronosyltransferase (UGT1A6) using HepaRG (AID 2283539; active = hit-call score of the fitted dose curve at least 0.9, where 1 is the maximum; inactive = score below 0.9). The note with it: mRNA level, 48 h; actives raise or lower the signal. In short, it runs like this: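 Measures mRNA change in HepaRG hepatic cells exposed 48 h to chemicals (eight-point, maximum 100 uM, 0.5% DMSO vehicle) in serum-free induction medium. Expression normalized to endogenous controls; DMSO served as negative control and baseline.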

Read-out in assay [3]: X-box binding protein 1 (XBP1), XBP1 (gene 7494)
As to the kind of experiment: LTEA_HepaRG_XBP1: Life Technologies and Expression Analysis (LTEA) Assay for X-box binding protein 1 (XBP1) using HepaRG (AID 2283540; active = hit-call score of the fitted dose curve at least 0.9, where 1 is the maximum; inactive = score below 0.9). Particulars: mRNA level, 48 h; actives raise or lower the signal. An outline of the steps: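 Eight concentrations (half-log, highest 100 uM, 0.5% DMSO) tested in duplicate on HepaRG cells over 48 h in serum-free induction medium; qRT-PCR of XBP1 normalised to ACTB, GAPDH, POLR2A.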

Assay [4] can be described thus: LTEA_HepaRG_LDH_cytotoxicity: Cytotoxicity Assessment in the Life Technologies and Expression Analysis (LTEA) Assay (AID 2283563).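 For AC50: LDH activity released into spent culture medium as a marker of cell death.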 In short, it runs like this: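 Spent-medium LDH after 48 h chemical exposure of HepaRG cells in serum-free induction medium; eight concentrations, half-log dilutions from 100 uM, duplicate wells, fitted upward relative to 0.5% DMSO.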

Assay [5] in a line: TOX21_p53_BLA_p2_viability: Viability Assessment in the Tox21 HCT-116 p53 Agonism Beta-lactamase Assay, Phase 2 (AID 2283591).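 Note: compound exposure lasted 16 h at 37 °C; actives lower the ATP signal meaning cytotoxicity.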 In short, it runs like this:
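HCT-116 p53-bla cells (4000/well) rested 5 h at 37C, then received compounds in DMSO (217-fold dilution) for 16 h at 37C, 5% CO2. After the CCF4 read, CellTiter-Glo was added; ATP luminescence was read after 30 min at room temperature.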

The target of assay [6] is Cellular tumor antigen p53 (Homo sapiens) (UniProt P04637). As to the kind of experiment: TOX21_p53_BLA_p2_ratio: Tox21 HCT-116 p53 Agonism Beta-lactamase Assay, Ratio, Phase 2 (AID 2283592). In short, it runs like this:
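Human colon HCT116 cells with an inducible p53 beta-lactamase reporter are exposed to test chemicals for 16 h at 37C. Reporter induction is read as the 460/530 nm emission ratio after CCF4-AM loading, normalized to DMSO.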

Assay [7] is described as follows: TOX21_p53_BLA_p3_viability: Viability Assessment in the Tox21 HCT-116 p53 Agonism Beta-lactamase Assay, Phase 3 (AID 2283593).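 Note: cells exposed to compound for 16 h before reading.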 An outline of the steps:
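HCT-116 cells (4000/well) rested 5 h at 37C, then got DMSO compounds by pin tool (217-fold dilution) for 16 h at 37C, 5% CO2. After the bla read, CellTiter-Glo was added and luminescence read at 30 min, room temperature.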

Assay [8] addresses Cellular tumor antigen p53 (Homo sapiens) (UniProt P04637). As to the kind of experiment: TOX21_p53_BLA_p3_ratio: Tox21 HCT-116 p53 Agonism Beta-lactamase Assay, Ratio, Phase 3 (AID 2283596). In short, it runs like this: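 HCT116 p53-bla cells (4000/well) given compound in DMSO (217-fold dilution) after 5 h, incubated 16 h at 37C. CCF4-AM substrate 2 h at room temperature; 460/530 nm emission ratio, gain fitted against DMSO.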

Assay [9] in a line: TOX21_p53_BLA_p4_viability: Viability Assessment in the Tox21 HCT-116 p53 Agonism Beta-lactamase Assay, Phase 4 (AID 2283597).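 Note: hits lower the luminescence signal meaning cytotoxicity.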 In short, it runs like this: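 Luminescent ATP readout (CellTiter-Glo, 30 min, room temperature) in the same wells as the p53 bla ratio. HCT116 cells were treated for 16 h at 37C with DMSO-dissolved compounds.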
The target of assay [10] is Cellular tumor antigen p53 (Homo sapiens) (UniProt P04637). As to the kind of experiment: TOX21_p53_BLA_p5_ratio: Tox21 HCT-116 p53 Agonism Beta-lactamase Assay, Ratio, Phase 5 (AID 2283599). In short, it runs like this:
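HCT-116 cells carrying a p53-inducible beta-lactamase reporter were seeded at 4000 cells/well and dosed after 5 h with compound in DMSO (217-fold dilution). After 16 h at 37C, CCF4-AM substrate was added for 2 h, and the 460/530 nm emission ratio was scored as gain-of-signal versus DMSO.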

The structures appear in SMILES notation. Values joined by “and” are separate entries in the source; they are usually repeats but may differ in a detail not shown here. Equal entries are not always repeated. Results filed as inconclusive are left out. The source holds several records for some structures; these can differ, active in one and inactive in another. Active and inactive are the calls of the source. Rule for the calls, unless noted: active = hit-call score of the fitted dose curve at least 0.9, where 1 is the maximum; inconclusive = response in the unintended direction; inactive = score below 0.9.

Sequence of Cellular tumor antigen p53 (Homo sapiens) (P04637 whole entry, looked up): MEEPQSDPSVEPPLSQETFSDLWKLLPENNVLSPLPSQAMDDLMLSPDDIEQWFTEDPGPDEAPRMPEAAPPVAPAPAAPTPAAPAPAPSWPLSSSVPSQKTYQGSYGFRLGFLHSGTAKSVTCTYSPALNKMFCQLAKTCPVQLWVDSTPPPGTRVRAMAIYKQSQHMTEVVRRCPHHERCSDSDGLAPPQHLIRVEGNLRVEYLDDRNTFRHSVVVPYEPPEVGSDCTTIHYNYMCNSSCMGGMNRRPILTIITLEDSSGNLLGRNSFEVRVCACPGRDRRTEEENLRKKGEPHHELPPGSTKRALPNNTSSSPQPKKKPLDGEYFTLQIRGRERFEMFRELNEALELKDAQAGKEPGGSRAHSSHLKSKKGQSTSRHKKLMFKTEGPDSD

The AC50 is the concentration giving half of the maximal activity seen. Turning to `CC(C)Oc1cc(-n2nc(C(C)(C)C)oc2=O)c(Cl)cc1Cl`, the AC50 in assay [1] is 1.41 µM (active); in assay [2], 76.5 µM (active); in assay [4], 84.6 µM (active); in assay [9], 27.7 µM (active). Moreover, the result in [3], in [5], in [6], in assay [7], in assay [8] and in [9] was inactive. Also, in assay [10], the result was inactive.
Take `Cc1c(F)c(F)c(COC(=O)C2C(/C=C(\Cl)C(F)(F)F)C2(C)C)c(F)c1F` (stereo unspecified): the call in assay [1], in [2], in assay [3], in assay [4], in [5] and in assay [6] was inactive. The call in assay [7], in assay [8] and in [9] was inactive.
Take `CC(Oc1ccc(Cl)cc1Cl)C(=O)O` (stereo unspecified): the molecule was called inactive in assay [1], in assay [2], in assay [3], in assay [4], in assay [5] and in assay [6]. Besides, the outcome in [7], in [8], in assay [9] and in assay [10] was inactive.
Turning to `CCCCC(CC)COC(=O)c1ccccc1C(=O)OCC(CC)CCCC` (stereo unspecified), the AC50 in assay [1] was 9.29 µM (active). For the same molecule, the outcome in assay [2], in [3], in [4], in [5], in assay [6] and in [7] was inactive. Besides, the outcome in assay [8], in [9] and in [10] was inactive.
Regarding `N#Cc1cc(Br)c(O)c(Br)c1`, the AC50 was 17 µM (active) in assay [1]; 23.5 µM (active) in assay [2]; 10.5 µM (active) in assay [3]; 66.8 µM (active) in assay [4]; 40 µM (active) and 56 µM (active) in assay [6]; 57.5 µM (active) and 55.7 µM (active) in assay [8]. Moreover, in [10], the AC50 was 57.3 µM (active) and 72.4 µM (active). Moreover, the molecule was called inactive in assay [5], in [7] and in assay [9].
For `COC(=O)N(OC)c1ccccc1COc1ccn(-c2ccc(Cl)cc2)n1`, the AC50 in assay [1] was 82.4 µM (active); in assay [2] it was 73.3 µM (active); in assay [4], 71.5 µM (active); in assay [6], 1.09 µM (active); in assay [8], 1.51 µM (active); in [10], 1.9 µM (active). Moreover, the call in assay [3], in assay [5], in assay [7] and in [9] was inactive.
`CCOC(=O)CC(SP(=S)(OC)OC)C(=O)OCC` (stereo unspecified): the outcome in assay [1], in [2], in assay [3], in [4], in assay [5] and in assay [6] was inactive. For the same molecule, the call in assay [7], in assay [8], in assay [9] and in assay [10] was inactive. The AC50 in assay [7] is 43.3 µM (active).
`OC(c1ccc(Cl)cc1)(c1cncnc1)c1ccccc1Cl` (stereo unspecified): the AC50 in [1] is 91.1 µM (active); in assay [2] it was 74.1 µM (active); in assay [4], 70.1 µM (active); in [6] it was 81.5 µM (active). Moreover, the call in assay [3], in assay [5], in assay [6], in assay [7], in assay [8] and in assay [9] was inactive. Besides, in [10], the result was inactive.
In the case of `CCNc1nc(Cl)nc(NCC)n1`, in assay [1], the AC50 is 3.7 µM (active). Moreover, the call in assay [2], in assay [3], in assay [4], in assay [5], in assay [6] and in [7] was inactive. Besides, the outcome in assay [8], in [9] and in assay [10] was inactive.
For the molecule `C=CCC1=C(C)C(OC(=O)C2C(C=C(C)C)C2(C)C)CC1=O` (stereo unspecified), the call in assay [1], in [2], in [3], in [4], in [5] and in [6] was inactive. Moreover, the result in assay [8], in [9] and in [10] was inactive. For the same molecule, the AC50 in assay [7] was 65.3 µM (active).
Turning to `N#CC(CCc1ccc(Cl)cc1)(Cn1cncn1)c1ccccc1` (stereo unspecified), the AC50 in assay [1] is 74.9 µM (active); in [2] it was 81.9 µM (active); in assay [3] it was 80.3 µM (active); in assay [4] it was 37.5 µM (active); in [5] it was 56 µM (active); in assay [9], 39.1 µM (active). The outcome in assay [6], in assay [7], in [8] and in [10] was inactive.
Turning to `CCOc1cc(Oc2ccc(C(F)(F)F)cc2Cl)ccc1[N+](=O)[O-]`, the AC50 in assay [1] is 5.1 µM (active). Also, the molecule was classed as inactive in [2], in assay [3], in assay [4], in assay [5], in [6] and in assay [7]. Moreover, the result in assay [8] and in assay [9] was inactive.

The record behind these values is PubChem BioAssay (EPA / NIEHS).
